Reference: PubChem BioAssay AID504840 (Johns Hopkins Ion Channel Center, 2011)
In all, about 1,500 compounds went through this assay and about 890 (59%) were called active.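 Rule for the calls: active = inhibition of the choline-evoked signal at any tested dose together with a fitted dose-response curve; inactive = no inhibition at any dose or no curve.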 So high a share suggests a set chosen from earlier hits. Only a sample is shown. Entries with a potency or affinity are not part of this list.

What follows are compounds tested against High affinity choline transporter 1 (Homo sapiens) (UniProt Q9GZV3) (assay: human choline transporter blockers, potency – cell-based, 5-point CRC, membrane potential dye, dose response (AID 504840;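 note: 0% = buffer-only response and 100% = EC90 choline response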)). Conditions: HEK293-CHT, choline-induced depolarization, CHT with LV-to-AA double alanine mutation; series mostly up to 37 µM; inhibition: at the top concentration.
Chain of High affinity choline transporter 1 (Homo sapiens) (Q9GZV3 whole entry, looked up): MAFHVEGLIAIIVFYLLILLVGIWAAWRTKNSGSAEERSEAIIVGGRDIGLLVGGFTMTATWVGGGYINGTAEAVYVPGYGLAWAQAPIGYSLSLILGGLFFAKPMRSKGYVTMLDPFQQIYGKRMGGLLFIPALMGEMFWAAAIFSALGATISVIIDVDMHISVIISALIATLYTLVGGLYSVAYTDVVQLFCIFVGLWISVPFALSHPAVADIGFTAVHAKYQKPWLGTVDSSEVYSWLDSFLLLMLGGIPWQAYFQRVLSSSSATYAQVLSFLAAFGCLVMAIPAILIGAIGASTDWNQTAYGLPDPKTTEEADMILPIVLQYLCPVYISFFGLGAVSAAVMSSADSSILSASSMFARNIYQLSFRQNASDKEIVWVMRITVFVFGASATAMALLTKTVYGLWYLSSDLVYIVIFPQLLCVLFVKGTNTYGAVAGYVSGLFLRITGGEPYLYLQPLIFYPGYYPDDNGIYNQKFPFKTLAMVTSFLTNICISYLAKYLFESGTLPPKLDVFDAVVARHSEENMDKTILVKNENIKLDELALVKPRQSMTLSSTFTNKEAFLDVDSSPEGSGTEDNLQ

inhibition, inactive:
C/C(=N\NC(=O)c1ccccc1O)C1C(=O)c2ccccc2C1=O 77.1%, COC(=O)C1CN(C(=O)C(C)Oc2ccccc2Cl)c2ccccc2O1 (configuration not stated) 12.4%, CC(NC(=O)Cn1nc(-c2ccccc2)c2ccccc2c1=O)c1ccccc1 (configuration not stated) 21.8%, O=c1c2cc(Br)ccc2nc(-c2cccc(C(F)(F)F)c2)n1O 67.9%, CCn1c(SCC(=O)N=Nc2c(O)[nH]c3ccccc23)nc2ccccc21 49.4%, OC(CNCC#Cc1ccccc1)c1ccccc1 (configuration not stated) 52.2%, O=C(Nc1cc(F)ccc1F)C1CCCN(c2ncnc3c2nc2n3CCCCC2)C1 (configuration not stated) 79.4%, O=C(C1CCCN(c2ncnc3c2nc2n3CCCCC2)C1)N1CCN(c2cccc(Cl)c2)CC1 (configuration not stated) 27.1%, COc1ccc(Cl)cc1NC(=O)C1CCCN(c2ncnc3c2nc2n3CCCCC2)C1 (configuration not stated) 31.4%, Cc1ccc(N2CCN(C(=O)C3CCCN(c4ncnc5c4nc4n5CCCCC4)C3)CC2)c(C)c1 (configuration not stated) 39.4%, O=C(c1cccs1)C1C(c2ccc(Br)cc2)NC(=S)NC1(O)C(F)(F)F (configuration not stated) 32.4%, COc1ccc(Cl)c2sc(N(CCN(C)C)C(=O)c3ccc4c(c3)OCCO4)nc12 54.8%, Cc1[nH]n(-c2ccccc2)c(=O)c1N=Nc1c(O)cc(S(=O)(=O)N(C)C)c2ccccc12 66.8%, COc1cccc(N2CCN(c3ncnc4c3[nH]c3ccc(F)cc34)CC2C)c1 (configuration not stated) 20.5%, COCCNc1c2c(nc3c(-c4ccccc4)c(C)nn13)CCCC2 52.6%, CN1CCN(Cc2ccc(Sc3ccc(Cl)cc3)c([N+](=O)[O-])c2)CC1 30.8%, CCOC(=O)N1CCN(C(=O)CCCn2c(=S)[nH]c3ccc(Br)cc3c2=O)CC1 57.2%, CC1=NN(C(=O)c2ccc(Br)cc2)C(O)(C(F)(F)OC(F)(F)F)C1 (configuration not stated) 81.8%, O=C(Nc1ccccc1O)c1ccccc1O 55%, CCc1nc(NCc2ccccn2)c2oc3ccccc3c2n1 24.3%, O=C1c2ccccc2C(=O)c2c(Nc3ccc(CCO)cc3)ccc(O)c21 20.2%, COc1cc(C(CCN2CCCC(C)C2)c2c(OC)cc(OC)c3c(-c4ccccc4)cc(=O)oc23)cc(OC)c1OC (configuration not stated) 60.4%, O=C(CCCSc1nc2ccccc2[nH]1)N1CCN(c2ccccc2)CC1 34.3%, Cc1cc(C)nc(SCc2cc(=O)c(OC(=O)c3ccc(S(=O)(=O)N4CCCC4)cc3)co2)n1 64.7%, CN1CCN(c2ccc(S(=O)(=O)N3CCCCC3)cc2NC(=O)CSCc2ccccc2)CC1 52%, CC(C)[C@H](NC(=O)c1ccccc1)C(=O)OCC(=O)c1ccc2c(c1)NC(=O)CO2 52.6%, O=C(CCl)N(c1ccc(Cl)cc1)c1c[nH]c2ccccc12 37.7%
